About 83,000 compounds went through this panel and 20% of them were active in at least one assay; those are over-represented in the sample as a whole.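 Cell lines were cultured in 96-well plates, exposed to a single compound concentration, and assessed for percent growth 48 hours later.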 Values without a mark were called inactive. Calls of active or inactive are those of the source. Rule for the calls: active = growth percent below 10; inactive = the rest.

Test systems include HCT-15 colon; HT29 colon; SNB-75 CNS; SNB-19 CNS; U251 CNS; PC-3 prostate; SK-MEL-5 melanoma; UACC-62 melanoma; LOX IMVI melanoma; SK-MEL-28 melanoma.
Experiment in all cases: NCI-60 one-dose screen, 48 h (100 = growth as untreated, 0 = no growth, -100 = all killed)
Common to all, as to conditions: 10 µM unless noted

For the compound `COc1ccc(-c2nc(SCC(=O)Nc3nc(-c4ccccc4)cs3)[nH]c(=O)c2C#N)cc1`, the growth in the test on HCT-15 colon is 109%; in the test on HT29 colon, 115%; in the test on SNB-75 CNS it was 70.4%; in the test with SNB-19 CNS, 109%; in the test on U251 CNS, 103%; with PC-3 prostate, 86%. The growth is 102% in the test with SK-MEL-5 melanoma, 92.1% in the test with UACC-62 melanoma, 92.9% in the test with LOX IMVI melanoma and 104% with SK-MEL-28 melanoma.

Turning to `C=CCSc1nc2ccccc2cc1/C=N/O`, the growth in the test on HCT-15 colon was 95.8%; in the test with HT29 colon, 92.7%; with SNB-75 CNS it was 58%; in the test with SNB-19 CNS it was 89.3%; with U251 CNS it was 86.6%; with PC-3 prostate, 83.1%. The growth with SK-MEL-5 melanoma is 96.3%; in the test on UACC-62 melanoma, 71.2%; in the test on LOX IMVI melanoma it was 85.9%; in the test with SK-MEL-28 melanoma it was 88%.

Turning to `O=Cc1c[nH]c2ccc(-c3csc4ccccc34)cc12`, the growth with HCT-15 colon was 29%; in the test on HT29 colon it was 16.5%; in the test on SNB-75 CNS, 39.9%; in the test with SNB-19 CNS, 34.3%; in the test on U251 CNS, 25.2%; with PC-3 prostate, 61.9%. The growth in the test on SK-MEL-5 melanoma was 61%; in the test with UACC-62 melanoma, 34%; in the test on LOX IMVI melanoma, 39.5%; with SK-MEL-28 melanoma it was 69.8%.

With `O=C(O)c1ccc2c(c1)CCC2`, the growth in the test on HCT-15 colon is 104%; in the test on HT29 colon it was 103%; in the test with SNB-75 CNS, 107%; with SNB-19 CNS, 103%; in the test with U251 CNS, 104%; with PC-3 prostate it was 106%. The growth is 108% in the test on SK-MEL-5 melanoma, 113% with UACC-62 melanoma, 97% in the test on LOX IMVI melanoma and 112% in the test with SK-MEL-28 melanoma.

On to `COC(=O)c1c2c(c(C)[n+]([O-])c1C)C(=O)C(NCc1ccc(F)c(Cl)c1)=CC2=O`, for which the growth was 8.29% (active) in the test on HCT-15 colon; 5% (active) in the test on HT29 colon; 109% with SNB-75 CNS; 7.17% (active) in the test with SNB-19 CNS; -20.4% (active) in the test on U251 CNS; 5.89% (active) in the test on PC-3 prostate. Also, the growth in the test with SK-MEL-5 melanoma was -71.6% (active); in the test with UACC-62 melanoma, -42% (active); in the test with LOX IMVI melanoma, 9.57% (active); in the test on SK-MEL-28 melanoma, 57.9%.

For `N/C(=N/N=C/c1ccccc1)N/N=C\c1ccccc1`, the growth in the test with HCT-15 colon is 44.1%; in the test on HT29 colon, 27.7%; in the test on SNB-75 CNS, 67.1%; in the test on SNB-19 CNS it was 74.6%; in the test with U251 CNS, 50.2%; with PC-3 prostate, 64.3%. In addition, the growth with SK-MEL-5 melanoma is 34.1%; in the test on UACC-62 melanoma, 70.5%; with LOX IMVI melanoma it was 62.1%; with SK-MEL-28 melanoma, 71.9%.

Turning to `COc1ccc(-c2csc(C3=C(O)CN(C(C)C)C3=N)n2)cc1OC`, the growth in the test on HCT-15 colon was 103%; in the test with HT29 colon, 102%; in the test with SNB-75 CNS it was 112%; with SNB-19 CNS, 104%; in the test on U251 CNS, 98.3%; with PC-3 prostate it was 35.3%. For the same compound, the growth with SK-MEL-5 melanoma is 82.5%; in the test on UACC-62 melanoma it was 97.3%; in the test with LOX IMVI melanoma it was 94.1%; with SK-MEL-28 melanoma, 123%.

Turning to `COc1cc(Cn2ncc3ccc(NC(=O)c4cc5ccccc5oc4=N)cc32)cc(OC)c1OC`, the growth is 27.2% with HCT-15 colon; 15.8% with HT29 colon; 90.9% in the test with SNB-75 CNS; 70.9% in the test on SNB-19 CNS; 62.9% with U251 CNS; 47.1% in the test with PC-3 prostate. Further, the growth was 61.6% in the test on SK-MEL-5 melanoma, 55.2% with UACC-62 melanoma, 63.6% with LOX IMVI melanoma and 51.3% in the test on SK-MEL-28 melanoma.

`O=c1cc(C2NNC(=S)N2)c2ccc3ccccc3c2o1` (stereo not given): the growth in the test on HCT-15 colon was 98.1%; in the test with HT29 colon, 100%; in the test on SNB-75 CNS, 105%; with SNB-19 CNS it was 93.2%; in the test with U251 CNS, 96.8%; in the test on PC-3 prostate it was 85.2%. Further, the growth is 96.8% in the test with SK-MEL-5 melanoma, 86.3% in the test on UACC-62 melanoma, 87.5% with LOX IMVI melanoma and 114% with SK-MEL-28 melanoma.

For the compound `N=C(N)c1ccc(-c2ccc(-c3cncc4ccccc34)s2)s1`, the growth in the test with HCT-15 colon is -74.2% (active); in the test on HT29 colon, -77.1% (active); in the test with SNB-75 CNS, -95.9% (active); with SNB-19 CNS it was -54.8% (active); with U251 CNS, -92.5% (active); with PC-3 prostate, -80.8% (active). Moreover, the growth is -89.5% (active) in the test with SK-MEL-5 melanoma, -64.5% (active) in the test with UACC-62 melanoma, -78.1% (active) in the test with LOX IMVI melanoma and -69.7% (active) in the test with SK-MEL-28 melanoma.

With `c1ccc2cc3nc4cc5ccccc5cc4nc3cc2c1`, the growth with HCT-15 colon is 96.9%; with HT29 colon, 103%; in the test with SNB-75 CNS, 89.3%; in the test on SNB-19 CNS, 97.2%; with U251 CNS it was 101%; in the test with PC-3 prostate, 85%. For the same compound, the growth is 102% with SK-MEL-5 melanoma, 96.5% with UACC-62 melanoma, 86.1% in the test with LOX IMVI melanoma and 96.9% in the test on SK-MEL-28 melanoma.

As to `CCOP(=O)(OCC)C1CP(=O)(c2ccccc2)CC(C)=C1Cl` (stereo not given), the growth was 102% in the test with HCT-15 colon; 118% with HT29 colon; 90.9% in the test on SNB-75 CNS; 104% in the test with SNB-19 CNS; 96.9% in the test with U251 CNS; 90% in the test on PC-3 prostate. For the same compound, the growth in the test with SK-MEL-5 melanoma was 103%; with UACC-62 melanoma, 95.1%; in the test on LOX IMVI melanoma, 88.9%; with SK-MEL-28 melanoma it was 104%.

Consider `COc1cc2nc(Cl)nc(Nc3ccc(S(=O)(=O)Nc4nccs4)cc3)c2cc1OC`, for which the growth was 96.3% in the test on HCT-15 colon; 117% with HT29 colon; 87.1% in the test with SNB-75 CNS; 102% in the test with SNB-19 CNS; 96.3% in the test with U251 CNS; 91.6% with PC-3 prostate. The growth in the test with SK-MEL-5 melanoma was 102%; in the test on UACC-62 melanoma, 96%; in the test on LOX IMVI melanoma it was 86.5%; with SK-MEL-28 melanoma, 115%.
